What all share (experiment): NCI-60 one-dose screen, 48 h (100 = growth as untreated, 0 = no growth, -100 = all killed)
The test system of one experiment is SK-MEL-2 melanoma. Particulars: 10 µM.
In the next experiment the test system is EKVX NSCLC. Conditions: 10 µM.
The subject of the next experiment is SN12C renal. Conditions: 10 µM.
A further experiment deals with UO-31 renal. Conditions: 10 µM.
The next experiment deals with TK-10 renal. Particulars: 10 µM unless noted.
The next experiment deals with ACHN renal. Particulars: 10 µM.
Another experiment deals with CAKI-1 renal. Conditions: 10 µM.
A further experiment deals with A498 renal. Particulars: 10 µM.
Another experiment relates to CCRF-CEM leukemia. Conditions: 10 µM.
The test system of the next experiment is MOLT-4 leukemia. Particulars: 10 µM.

Structures are written as SMILES. This is part of a sample that, as a whole, favours compounds with a hit. Of some 83,000 tested, about 20% had one in any assay.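 A percent growth of 40 corresponds to 60% growth inhibition; 0 means no net growth; -100 means all cells died. Active threshold: below 10.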 Values without a mark were called inactive. Activity calls are given as the source filed them.

Take `O=C(CCl)Nc1ccc2c(c1)C(=O)c1ccc(NC(=O)CCl)cc1C2=O`: the growth was -38.8% (active) in the experiment on SK-MEL-2 melanoma; -15.2% (active) in the experiment with EKVX NSCLC; -49.5% (active) with SN12C renal; -95.5% (active) in the experiment on UO-31 renal; 3% (active) with TK-10 renal; -65.7% (active) with ACHN renal. The growth was -88.7% (active) with CAKI-1 renal, 12.4% in the experiment on A498 renal, -46.9% (active) in the experiment on CCRF-CEM leukemia and -31.8% (active) with MOLT-4 leukemia.

Consider `CCCC(=O)Nc1ccc2c(c1)CN1C(=O)c3ccccc3C1=N2`, for which the growth in the experiment with SK-MEL-2 melanoma was 100%; with EKVX NSCLC, 108%; in the experiment with SN12C renal, 100%; in the experiment with UO-31 renal, 86.1%; in the experiment on TK-10 renal, 96.4%; in the experiment on ACHN renal it was 111%. The growth was 97.2% with CAKI-1 renal, 88.5% with A498 renal, 99.6% in the experiment with CCRF-CEM leukemia and 98.4% in the experiment on MOLT-4 leukemia.

Take `Nc1ccccc1C(=O)Nc1ccc(Cl)cc1Cl`: the growth in the experiment on SK-MEL-2 melanoma was 112%; in the experiment on EKVX NSCLC, 99.5%; with SN12C renal it was 103%; in the experiment on UO-31 renal, 52.4%; in the experiment with TK-10 renal it was 118%; in the experiment on ACHN renal, 94%. Besides, the growth was 69.1% with CAKI-1 renal, 107% in the experiment on A498 renal, 90.3% with CCRF-CEM leukemia and 77.7% with MOLT-4 leukemia.

As to `O=C(O)c1cccc([N+](=O)[O-])c1`, the growth is 112% in the experiment on SK-MEL-2 melanoma; 114% in the experiment on EKVX NSCLC; 103% in the experiment on SN12C renal; 89.6% in the experiment on UO-31 renal; 110% in the experiment on TK-10 renal; 114% with ACHN renal. The growth in the experiment with CAKI-1 renal is 100%; with A498 renal it was 102%; in the experiment with CCRF-CEM leukemia, 112%; in the experiment on MOLT-4 leukemia it was 101%.

`CCCCC(O)c1ccccc1` (stereo not given): the growth with SK-MEL-2 melanoma is 109%; in the experiment on EKVX NSCLC, 110%; with SN12C renal it was 109%; in the experiment on UO-31 renal it was 94.2%; in the experiment on TK-10 renal, 106%; with ACHN renal, 110%. Also, the growth with CAKI-1 renal is 99.7%; with A498 renal, 95.8%; in the experiment with CCRF-CEM leukemia, 107%; in the experiment with MOLT-4 leukemia, 101%.

On to `CC1(C)N=C(N)N=C(N)N1c1cccc(Br)c1`, for which the growth is 65.3% in the experiment on SK-MEL-2 melanoma; 45.1% in the experiment with EKVX NSCLC; 37.3% in the experiment with SN12C renal; 50.2% in the experiment with UO-31 renal; 51.7% in the experiment with TK-10 renal; 30.2% in the experiment with ACHN renal. For the same molecule, the growth was 70% in the experiment on CAKI-1 renal, 104% in the experiment with A498 renal, 36.1% with CCRF-CEM leukemia and 41.4% in the experiment on MOLT-4 leukemia.

For the molecule `CC(=O)Oc1ccc(Br)cc1C(=O)O`, the growth was 99.8% with SK-MEL-2 melanoma; 104% in the experiment with EKVX NSCLC; 102% in the experiment on SN12C renal; 81.8% with UO-31 renal; 102% in the experiment with TK-10 renal; 99.3% with ACHN renal. In addition, the growth in the experiment with CAKI-1 renal was 95.8%; in the experiment with A498 renal, 131%; in the experiment on CCRF-CEM leukemia, 88.7%; in the experiment on MOLT-4 leukemia it was 101%.

For `S=c1sc2ccccc2n1CN1CCCCC1`, the growth is 94% in the experiment on SK-MEL-2 melanoma; 104% in the experiment on EKVX NSCLC; 109% with SN12C renal; 77.2% in the experiment on UO-31 renal; 93.7% in the experiment with TK-10 renal; 98.7% in the experiment on ACHN renal. The growth is 88.2% with CAKI-1 renal, 96.5% with A498 renal, 102% with CCRF-CEM leukemia and 112% with MOLT-4 leukemia.

On to `CN(c1ccccc1)c1ncnc2c1ncn2C`, for which the growth in the experiment with SK-MEL-2 melanoma is 100%; in the experiment on EKVX NSCLC, 102%; in the experiment with SN12C renal, 98%; with UO-31 renal, 79.9%; in the experiment with TK-10 renal, 105%; with ACHN renal, 101%. The growth was 94% in the experiment on CAKI-1 renal, 88.4% in the experiment on A498 renal, 99.1% in the experiment with CCRF-CEM leukemia and 95.6% in the experiment on MOLT-4 leukemia.

In the case of `CN(C)CCN(Cc1ccccc1)c1ccccc1`, the growth was 124% in the experiment with SK-MEL-2 melanoma; 110% in the experiment on EKVX NSCLC; 97.5% in the experiment on SN12C renal; 107% with UO-31 renal; 110% with TK-10 renal; 110% in the experiment on ACHN renal. Moreover, the growth with CAKI-1 renal is 77.2%; in the experiment with A498 renal, 99%; with CCRF-CEM leukemia it was 123%; in the experiment on MOLT-4 leukemia, 90.5%.

Regarding `CN(C)c1nc2c([nH]1)c(=O)n(C)c(=O)n2C`, the growth was 98.7% in the experiment with SK-MEL-2 melanoma; 104% in the experiment on EKVX NSCLC; 105% with SN12C renal; 99.1% in the experiment on UO-31 renal; 107% in the experiment on TK-10 renal; 102% in the experiment with ACHN renal. The growth in the experiment on CAKI-1 renal is 102%; in the experiment on A498 renal, 89.6%; in the experiment on CCRF-CEM leukemia, 92.5%; with MOLT-4 leukemia, 99.6%.

As for `Oc1ccc2c(c1)OCC1(O)Cc3cc(O)c(O)cc3C21` (stereo not given), the growth with SK-MEL-2 melanoma was 65.7%; with EKVX NSCLC, 107%; in the experiment with SN12C renal, 100%; in the experiment on UO-31 renal, 58.9%; with TK-10 renal, 106%; in the experiment with ACHN renal, 104%. The growth in the experiment with CAKI-1 renal is 85.5%; in the experiment with A498 renal, 99.1%; with CCRF-CEM leukemia it was 71.5%; in the experiment on MOLT-4 leukemia it was 316%.

With `OCc1ccc(-c2ccc(-c3ccc(CO)s3)o2)s1`, the growth in the experiment on SK-MEL-2 melanoma was 79.7%; with EKVX NSCLC it was 99.9%; in the experiment on SN12C renal it was 55.7%; in the experiment on UO-31 renal it was 41.4%; in the experiment on TK-10 renal it was -20.9% (active); with ACHN renal, 63.7%. For the same molecule, the growth in the experiment with CAKI-1 renal was -54.3% (active); with A498 renal, -89.1% (active); in the experiment on CCRF-CEM leukemia, 41.5%; in the experiment on MOLT-4 leukemia, 33.1%.

Regarding `S=c1nn[nH]c2ccccc12`, the growth was 102% with SK-MEL-2 melanoma; 117% in the experiment with EKVX NSCLC; 93.4% with SN12C renal; 67.1% with UO-31 renal; 109% in the experiment on TK-10 renal; 93.2% with ACHN renal. Besides, the growth was 98.3% in the experiment with CAKI-1 renal, 109% with A498 renal, 111% with CCRF-CEM leukemia and 108% in the experiment on MOLT-4 leukemia.

As for `CC(=O)c1c[nH]c2ccccc12`, the growth in the experiment on SK-MEL-2 melanoma was 161%; in the experiment with EKVX NSCLC, 99.2%; in the experiment on SN12C renal it was 99.2%; in the experiment on UO-31 renal it was 74.7%; in the experiment with TK-10 renal, 108%; in the experiment with ACHN renal, 107%. Also, the growth with CAKI-1 renal is 80.1%; in the experiment with A498 renal, 103%; with CCRF-CEM leukemia it was 102%; with MOLT-4 leukemia it was 104%.
